# The full data set covers some 8,800 targets. This sample favours those with a hit. About 0.5% of all pairs of compound and target were hits. Values without a mark were called inactive.
# Columns and labels:
# Test in all cases: log2 fold change, soluble protein after heating vs DMSO (PISA); higher = thermal stabilisation; K562 lysate, 10 uM; active = over 0.2 and 3.5 SD of the protein, either way, in both replicates (recomputed)
# erlotinib = compound: C#Cc1cccc(Nc2ncnc3cc(OCCOC)c(OCCOC)cc23)c1 [erlotinib]
# In short: (§1)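 Quantification was by TMTpro 16plex LC-MS/MS with equalised channel sums, applied to the supernatant after 21,000xg for 90 min. Samples were crude K562 extract at 1 mg/mL protein in PBS pH 7.4 with 1 mM MgCl2, treated with 10 μM compound for 30 min, heated for 3 min across 48°C-58°C, pooled and brought to 0.5% NP-40 at 4°C. Values are log-two fold changes in thermal stability relative to solvent controls, from duplicates.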
# [1] = compound: C/C(=N\NC(=O)C1=CC(=CC=C1)S(=O)(=O)N2CCOCC2)/C3=C(C=CC(=C3)Cl)O
# In short: as §1
# [2] = compound: C1=CC(=CC=C1C2=NC3=C(N2)C=C(C=C3)C(=O)N)OC4=CC=C(C=C4)Cl
# In short: as §1
# [3] = compound: C1=CC2=C(C=CC(=C2)/C=C\3/C(=O)NC(=NCC4=CC=CS4)S3)N=C1
# In short: as §1
# [4] = compound: C1=CC2=NC=CN=C2C=C1/C=C/3\C(=O)NC(=O)S3
# In short: as §1
# [5] = compound: C1=CC=C(C=C1)C2=NC(=C(N2)C3=CC=NC=C3)C4=CC(=C(C=C4)Cl)O
# In short: as §1
# [6] = compound: C1=CC=C2C(=C1)C3=NNC4=CC=CC(=C43)C2=O
# In short: as §1
# [7] = compound: C1CCN(C1)C(=O)NC2=CC=CC(=C2)NC3=NC=C(C(=N3)NCCC4=CN=CN4)Br
# In short: as §1
# [8] = compound: C1CN(CCC1(CC2=CC=C(C=C2)Cl)N)C3=NC=NC4=C3C=CN4
# In short: as §1
# IRAK-1-4 Inhibitor I = compound: C1COCCN1CCN2C3=CC=CC=C3N=C2NC(=O)C4=CC(=CC=C4)[N+](=O)[O-] [IRAK-1-4 Inhibitor I]
# In short: as §1
# Chain of UniProt O60337 (O60337 whole entry, looked up): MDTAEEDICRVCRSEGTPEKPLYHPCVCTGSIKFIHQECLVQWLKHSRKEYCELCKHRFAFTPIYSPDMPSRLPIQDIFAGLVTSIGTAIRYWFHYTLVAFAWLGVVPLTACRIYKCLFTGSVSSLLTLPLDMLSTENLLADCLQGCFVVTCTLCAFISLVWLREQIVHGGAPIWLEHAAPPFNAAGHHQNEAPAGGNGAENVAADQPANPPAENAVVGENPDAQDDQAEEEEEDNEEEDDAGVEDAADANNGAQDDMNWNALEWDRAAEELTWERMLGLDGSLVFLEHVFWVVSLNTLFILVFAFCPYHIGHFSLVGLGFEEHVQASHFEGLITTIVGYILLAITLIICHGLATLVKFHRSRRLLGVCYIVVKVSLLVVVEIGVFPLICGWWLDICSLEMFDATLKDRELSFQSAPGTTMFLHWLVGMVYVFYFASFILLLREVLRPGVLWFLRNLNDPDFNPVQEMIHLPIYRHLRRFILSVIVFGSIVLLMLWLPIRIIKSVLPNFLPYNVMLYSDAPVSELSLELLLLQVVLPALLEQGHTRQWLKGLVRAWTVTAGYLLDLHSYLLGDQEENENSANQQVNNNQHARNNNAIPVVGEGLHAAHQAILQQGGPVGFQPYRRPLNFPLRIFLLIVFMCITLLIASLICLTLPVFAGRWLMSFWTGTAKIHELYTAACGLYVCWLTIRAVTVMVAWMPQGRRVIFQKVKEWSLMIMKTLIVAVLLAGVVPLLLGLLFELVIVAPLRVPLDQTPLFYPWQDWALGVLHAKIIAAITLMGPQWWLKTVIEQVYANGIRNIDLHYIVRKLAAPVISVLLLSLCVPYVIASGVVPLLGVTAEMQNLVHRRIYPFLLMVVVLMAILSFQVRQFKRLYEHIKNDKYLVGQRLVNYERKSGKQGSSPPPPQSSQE
# Chain of UniProt Q71SY5 (Q71SY5 whole entry, looked up): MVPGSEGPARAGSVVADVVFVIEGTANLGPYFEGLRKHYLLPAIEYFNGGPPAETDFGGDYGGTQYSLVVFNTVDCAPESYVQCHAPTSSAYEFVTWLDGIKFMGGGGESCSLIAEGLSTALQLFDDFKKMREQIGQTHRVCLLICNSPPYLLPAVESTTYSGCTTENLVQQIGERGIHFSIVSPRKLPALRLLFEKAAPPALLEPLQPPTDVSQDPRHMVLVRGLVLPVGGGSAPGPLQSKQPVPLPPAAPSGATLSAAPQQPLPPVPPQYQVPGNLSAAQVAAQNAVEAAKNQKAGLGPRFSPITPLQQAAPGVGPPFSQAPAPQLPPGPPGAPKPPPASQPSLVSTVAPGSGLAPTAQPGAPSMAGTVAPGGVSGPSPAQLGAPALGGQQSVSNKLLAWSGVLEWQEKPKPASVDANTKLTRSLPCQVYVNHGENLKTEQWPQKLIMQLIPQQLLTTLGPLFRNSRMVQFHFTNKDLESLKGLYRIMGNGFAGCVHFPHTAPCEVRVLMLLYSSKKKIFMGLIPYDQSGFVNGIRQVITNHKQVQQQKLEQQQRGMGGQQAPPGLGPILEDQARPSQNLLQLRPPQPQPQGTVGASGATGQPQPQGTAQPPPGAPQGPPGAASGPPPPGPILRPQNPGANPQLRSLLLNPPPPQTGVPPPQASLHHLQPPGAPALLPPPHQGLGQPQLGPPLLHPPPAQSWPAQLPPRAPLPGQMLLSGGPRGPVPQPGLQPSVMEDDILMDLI
# Chain of UniProt Q5T3J3 (Q5T3J3 whole entry, looked up): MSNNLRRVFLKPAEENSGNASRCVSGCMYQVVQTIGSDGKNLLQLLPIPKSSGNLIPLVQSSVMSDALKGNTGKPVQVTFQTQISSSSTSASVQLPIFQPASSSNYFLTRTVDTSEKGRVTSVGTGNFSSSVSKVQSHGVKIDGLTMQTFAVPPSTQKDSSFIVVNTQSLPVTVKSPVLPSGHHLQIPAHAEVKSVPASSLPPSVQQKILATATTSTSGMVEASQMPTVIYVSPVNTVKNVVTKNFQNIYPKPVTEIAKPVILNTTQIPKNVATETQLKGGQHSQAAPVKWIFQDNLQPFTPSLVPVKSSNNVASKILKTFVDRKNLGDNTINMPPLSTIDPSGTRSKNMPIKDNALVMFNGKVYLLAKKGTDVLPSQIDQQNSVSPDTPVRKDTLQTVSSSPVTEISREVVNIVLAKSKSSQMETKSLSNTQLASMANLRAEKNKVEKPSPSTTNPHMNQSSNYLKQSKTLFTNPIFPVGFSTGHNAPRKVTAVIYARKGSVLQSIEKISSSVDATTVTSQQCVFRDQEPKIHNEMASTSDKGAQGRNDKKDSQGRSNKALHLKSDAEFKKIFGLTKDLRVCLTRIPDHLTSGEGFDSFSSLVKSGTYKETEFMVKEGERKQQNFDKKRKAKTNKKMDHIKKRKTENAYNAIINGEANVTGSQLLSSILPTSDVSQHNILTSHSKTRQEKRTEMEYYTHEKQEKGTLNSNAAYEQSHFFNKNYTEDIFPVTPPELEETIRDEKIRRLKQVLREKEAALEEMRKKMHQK
# Chain of UniProt O95239 (O95239 whole entry, looked up): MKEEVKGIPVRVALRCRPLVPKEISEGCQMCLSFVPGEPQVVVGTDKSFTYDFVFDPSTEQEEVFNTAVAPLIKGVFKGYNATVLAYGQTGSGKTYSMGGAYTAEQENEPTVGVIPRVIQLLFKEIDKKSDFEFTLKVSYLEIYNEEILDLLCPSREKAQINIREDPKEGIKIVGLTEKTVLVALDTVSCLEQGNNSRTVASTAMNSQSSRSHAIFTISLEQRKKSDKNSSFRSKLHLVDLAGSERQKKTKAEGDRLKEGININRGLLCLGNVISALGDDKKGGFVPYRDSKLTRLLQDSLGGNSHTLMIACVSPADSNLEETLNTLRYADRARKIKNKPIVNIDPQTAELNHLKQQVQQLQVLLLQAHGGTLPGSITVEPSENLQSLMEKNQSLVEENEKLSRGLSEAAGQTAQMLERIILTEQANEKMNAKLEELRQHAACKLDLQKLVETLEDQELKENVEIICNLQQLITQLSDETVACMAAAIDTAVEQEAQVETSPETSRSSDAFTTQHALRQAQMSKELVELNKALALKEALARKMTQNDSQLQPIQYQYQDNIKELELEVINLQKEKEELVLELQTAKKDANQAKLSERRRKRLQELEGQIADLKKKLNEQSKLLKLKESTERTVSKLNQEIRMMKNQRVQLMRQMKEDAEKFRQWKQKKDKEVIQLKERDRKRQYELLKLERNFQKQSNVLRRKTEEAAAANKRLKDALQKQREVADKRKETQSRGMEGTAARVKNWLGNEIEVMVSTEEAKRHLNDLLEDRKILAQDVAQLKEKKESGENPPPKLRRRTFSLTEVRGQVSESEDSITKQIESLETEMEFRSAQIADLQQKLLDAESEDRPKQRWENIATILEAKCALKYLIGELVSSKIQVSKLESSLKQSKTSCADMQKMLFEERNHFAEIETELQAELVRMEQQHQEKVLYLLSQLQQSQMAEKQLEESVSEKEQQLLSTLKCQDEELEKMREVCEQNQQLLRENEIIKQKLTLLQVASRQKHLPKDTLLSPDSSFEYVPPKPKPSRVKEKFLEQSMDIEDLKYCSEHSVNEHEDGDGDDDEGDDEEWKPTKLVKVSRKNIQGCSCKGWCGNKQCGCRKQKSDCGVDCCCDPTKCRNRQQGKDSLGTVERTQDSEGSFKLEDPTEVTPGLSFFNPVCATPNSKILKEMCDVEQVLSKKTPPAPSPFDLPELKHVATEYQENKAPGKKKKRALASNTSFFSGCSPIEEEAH
# Chain of UniProt Q8WXB1 (Q8WXB1 whole entry, looked up): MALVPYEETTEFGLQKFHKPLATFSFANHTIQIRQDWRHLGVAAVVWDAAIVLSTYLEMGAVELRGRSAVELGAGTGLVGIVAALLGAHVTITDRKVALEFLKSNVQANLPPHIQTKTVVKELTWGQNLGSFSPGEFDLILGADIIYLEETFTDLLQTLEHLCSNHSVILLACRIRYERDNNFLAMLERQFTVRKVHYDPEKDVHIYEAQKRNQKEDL
# Chain of UniProt Q8TC05 (Q8TC05 whole entry, looked up): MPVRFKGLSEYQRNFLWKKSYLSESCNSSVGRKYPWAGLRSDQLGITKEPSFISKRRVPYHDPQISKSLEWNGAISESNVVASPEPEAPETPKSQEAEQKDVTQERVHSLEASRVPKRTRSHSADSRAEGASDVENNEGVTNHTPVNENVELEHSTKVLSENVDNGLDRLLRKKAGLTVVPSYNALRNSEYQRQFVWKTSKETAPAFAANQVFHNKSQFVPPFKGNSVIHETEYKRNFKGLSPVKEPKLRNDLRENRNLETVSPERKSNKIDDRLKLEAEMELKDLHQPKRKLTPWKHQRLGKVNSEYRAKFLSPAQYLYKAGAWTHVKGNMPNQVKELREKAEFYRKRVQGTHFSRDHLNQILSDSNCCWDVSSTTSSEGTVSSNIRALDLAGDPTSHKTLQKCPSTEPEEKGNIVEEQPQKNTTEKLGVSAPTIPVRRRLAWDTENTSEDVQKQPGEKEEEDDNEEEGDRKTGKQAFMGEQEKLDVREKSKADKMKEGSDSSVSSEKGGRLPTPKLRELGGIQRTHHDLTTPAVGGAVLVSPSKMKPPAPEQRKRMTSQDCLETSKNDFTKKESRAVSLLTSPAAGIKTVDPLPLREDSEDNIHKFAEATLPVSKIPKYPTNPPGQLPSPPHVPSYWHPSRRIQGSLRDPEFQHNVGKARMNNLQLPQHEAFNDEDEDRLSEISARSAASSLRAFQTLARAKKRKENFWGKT
# Chain of UniProt Q9NWR8 (Q9NWR8 whole entry, looked up): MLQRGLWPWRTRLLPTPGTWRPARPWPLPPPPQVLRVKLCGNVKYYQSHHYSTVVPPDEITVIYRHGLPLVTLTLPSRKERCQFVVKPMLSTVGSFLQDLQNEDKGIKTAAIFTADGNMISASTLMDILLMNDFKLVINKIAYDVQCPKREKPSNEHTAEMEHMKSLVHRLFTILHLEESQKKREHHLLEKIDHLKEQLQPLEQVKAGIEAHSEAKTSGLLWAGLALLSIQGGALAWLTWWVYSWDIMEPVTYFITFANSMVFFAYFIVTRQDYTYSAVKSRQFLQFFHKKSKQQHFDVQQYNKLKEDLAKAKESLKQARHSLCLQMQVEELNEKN
Target,log2 fold change (erlotinib),log2 fold change [1],log2 fold change [2],log2 fold change [3],log2 fold change [4],log2 fold change [5],log2 fold change [6],log2 fold change [7],log2 fold change [8],log2 fold change (IRAK-1-4 Inhibitor I)
MAP3K4 (UniProt Q9Y6R4),0.051,-0.027,-0.026,0.011,-0.014,0.018,0.105,0.051,-0.101,-0.013
MBOAT2 (UniProt Q6ZWT7),-0.003,0.014,-0.111,-0.022,-0.036,-0.007,-0.076,-0.148,-0.011,-0.065
KIF4A (UniProt O95239),0.015,-0.022,-0.042,0.02,0.022,0.014,-0.033,-0.026,0.031,-0.01
LIG3 (UniProt P49916),-0.003,0.027,-0.04,0.009,-0.006,0.011,-0.013,0,-0.036,-0.035
METTL2A (UniProt Q96IZ6),0.023,-0.009,-0.026,0.037,0,-0.018,-0.026,0.002,0.166,0.042
LRIF1 (UniProt Q5T3J3),-0.015,0.11,0.046,-0.301 (active),–,0,0.1,-0.031,-0.009,-0.02
MEX3A (UniProt A1L020),–,0.108,–,-0.108,–,-0.007,-0.29,–,–,0.168
LRRIQ1 (UniProt Q96JM4),–,0.038,–,-0.003,–,0.041,-0.003,–,–,-0.083
MRPL22 (UniProt Q9NWU5),-0.424 (active),–,-0.074,–,–,0.006,–,–,–,-0.01
LEPROT (UniProt O15243),0.176,–,-0.116,–,-0.02,-0.064,–,0.122,0.045,-0.036
MRPL27 (UniProt Q9P0M9),-0.072,–,0.068,–,-0.019,0.056,–,0.023,0.019,-0.044
METTL21A (UniProt Q8WXB1),-0.074,–,-0.011,–,0.019,-0.027,–,–,–,-0.04
MEGF8 (UniProt Q7Z7M0),0.045,–,0.016,–,0.013,0.075,–,-0.116,0.071,-0.36 (active)
KMT2B (UniProt Q9UMN6),-0.494,–,-0.226,–,–,–,–,-0.028,-0.015,–
KIF21A (UniProt H0YI78),-0.064,–,0.088,–,-0.015,–,–,–,–,–
MPDZ (UniProt O75970),-0.017,-0.061,-0.095,-0.273,–,-0.091,0.004,-0.099,0.108,0.149
MED25 isoform 3 (UniProt Q71SY5),0.092,–,0.01,–,-0.062,-0.006,–,0.06,0.073,0.073
LGALS3BP (UniProt Q08380),-0.154,0.293,0.064,0.331,–,–,-0.203,0.018,-0.171,–
LSM11 (UniProt P83369),0.104,0.262,0.065,-0.056,–,–,-0.044,-0.029,-0.055,–
KIF18B (UniProt Q86Y91),–,–,–,–,–,–,–,-0.117,0.033,–
KRAS isoform 2 (UniProt P01116),-0.038,–,0.087,–,–,-0.071,–,-0.044,0.015,0.033
MME (UniProt P08473),0,–,0.052,–,-0.067,0.011,–,–,–,0.095

Target,log2 fold change (erlotinib),log2 fold change [1],log2 fold change [2],log2 fold change [3],log2 fold change [4],log2 fold change [5],log2 fold change [6],log2 fold change [7],log2 fold change [8],log2 fold change (IRAK-1-4 Inhibitor I)
LIMK1 (UniProt P53667),–,0.114,–,-0.088,0.133,-0.002,0.029,0.068,-0.05,0.06
LY6E (UniProt Q16553),–,-0.095,–,0.049,-0.033,–,-0.27,-0.02,0.025,–
MAP3K6 (UniProt O95382),–,0.05,–,0.183,–,–,0.487,0.033,-0.008,–
MAN2B2 (UniProt Q9Y2E5),0.006,–,-0.019,–,-0.003,-0.035,–,-0.01,0.045,0.009
MRC2 (UniProt Q9UBG0),-0.225,–,0.031,–,–,–,–,0.011,0.061,–
MDM1 (UniProt Q8TC05),-0.018,-0.105,-0.036,-0.066,–,-0.054,-0.041,-0.05,-0.075,-0.043
LRPPRC (UniProt H7C3W8),–,-0.13,–,-0.053,–,–,-0.3,–,–,–
MMS22L (UniProt Q6ZRQ5),0.067,0.032,0,-0.093,0.037,–,0.064,0.019,-0.021,–
LRRC7 (UniProt Q96NW7),–,0.042,–,-0.493 (active),-0.108,0.065,0.038,0.02,0.067,0.048
MCUB (UniProt Q9NWR8),0.048,–,-0.069,–,0.209,0.048,–,–,–,-0.12
KIF3C (UniProt O14782),0.389,0.05,-0.082,-0.116,–,0.025,-0.117,0.158,0.146,-0.023
MRPL30 isoform 2 (UniProt Q8TCC3),-0.004,–,-0.01,–,-0.037,-0.03,–,0.067,0.015,0.015
LRP1 (UniProt Q07954),–,0.266,–,-0.092,–,–,-0.211,-0.196,-0.055,–
KRAS (UniProt P01116),-0.112,0.033,0.069,-0.052,–,-0.036,-0.041,-0.021,-0.008,0.007
MED28 (UniProt Q9H204),0.057,–,0.039,–,–,0.045,–,–,–,-0.012
MAPKAP1 (UniProt Q9BPZ7),-0.091,–,-0.059,–,–,0.062,–,0.141,-0.181,-0.19
MAP4K4 isoform 6 (UniProt O95819),0.006,–,0.156,–,0.094,-0.061,–,0.003,-0.078,-0.049
MAPK7 (UniProt Q13164),-0.1,–,0.012,–,–,–,–,-0.057,0.032,–
LYN isoform 2 (UniProt P07948),-0.161,–,-0.093,–,–,0.132,–,-0.035,-0.385,0.493
MARCHF6 (UniProt O60337),0.004,0.008,0.101,0.042,-0.202,–,-0.133,0.047,-0.023,–
LRRC9 (UniProt Q6ZRR7),–,-0.037,–,0.02,–,–,-0.01,-0.044,-0.07,–
KLC1 isoform 10 (UniProt Q07866),0.071,–,-0.165,–,0.122,–,–,0.241,-0.337,–

# Source: the supplement of paper PMC10849652
